Sampled rows, rich in hits. Any-hit rate of the full collection: about 2.7%.
PGC1a acetyl inh – inhibitors of PGC1a acetylation signal, primary screen, cell-based, U2OS, AlphaScreen, inhibitor mode. inhibition, % at 15.6 µM. AlphaScreen anti-acetyl-lysine; with virally co-expressed GCN5 acetyltransferase. 350,000 tested, 0.17% active. AID 651687, 2012;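 active means every replicate shows inhibition of at least 40%; inconclusive means mean inhibition at least 40% but some replicate below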
Env fusion inh – inhibitors of HIV-1 Env-driven cell-cell fusion, primary screen, HeLa-JRFL effector, CEM21 target cells, luciferase. inhibition, % at 12.3 µM. 360,000 tested, 1.1% active;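 active means mean replicate inhibition score of at least 50 and every replicate individually at or above 50; inconclusive means only one of the two criteria met; inactive means mean below 50 and not all replicates reaching 50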
F508del corr – F508del CFTR correction, initial screen, CFBE line, single point | CFBE cells, YFP halide quenching; stimulated with forskolin plus potentiator P3; % fluorescence drop versus neutral controls | activity (quench increase), % at 7.58 µM | 350,000 tested, 0.36% active;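 active means mean added fluorescence quench of at least 8% versus neutral control, with both replicates also reaching 8%; inconclusive means only one of the mean or replicate conditions met; inactive means mean below 8% and not both replicates reaching 8%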;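 further: cells transiently co-express mutant CFTR-F508del with the halide-sensitive YFP; corrector assay measuring rescue of mutant channel to the surface after 24 h compound exposure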
GSIS activator – GLuc luminescence reporter in INS-1E cells, primary screen for activators of glucose-dependent secretion of insulin; INS-1E GLuc reporter insulin secretion, 2-3 h; activation, % at 16.6 µM; 370,000 tested, 0.61% active;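 active means lowest replicate activation of at least 40%, so every replicate reaches that level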
PAX8 inh HTS – inhibitors of PAX8-driven TPO luciferase reporter, primary screen, RMG-I cells, single concentration. SteadyGlo, 24 h. inhibition, % at 12.6 µM. 360,000 tested, 1.2% active. AID 652154, 2013;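 active means mean replicate inhibition at least 60% with every replicate also reaching 60%; inconclusive means only one of the two criteria is met; inactive means mean below 60% and not all replicates reaching 60%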;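 further: luciferase light reporting Pax8 driven TPO promoter activity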
EWS-Fli inh – EWS/Fli-driven NR0B1 reporter inhibitors, primary screen, A673 cells, NR0B1 luciferase, luminescence, MLPCN library. 350,000 tested, 0.67% active. inhibition, % at 12.6 µM. AID 651661, 2012. viability-normalised;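 active means mean inhibition of at least 50% after viability correction, with every replicate also passing that limit; inconclusive means mean reaches 50% but only one of two replicates passes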;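 further: firefly luciferase signal divided by Alamar Blue viability fluorescence both relative to DMSO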
Hits are given with their value; – = inactive; ? = inconclusive; · = no result given; [ ] = another dose, or the depositor's remark.

SMILES	PGC1a acetyl inh	Env fusion inh	F508del corr	GSIS activator	PAX8 inh HTS	EWS-Fli inh
C=CC[n+]1c(/C=C2\C=Cc3cc(C)ccc3N2CC)ccc2ccccc21	·	–	–	–	87.8	–
NCCCn1c(C(=O)c2cc(Cl)c(N)c(Cl)c2)c2ccc([N+](=O)[O-])cc2[n+]1[O-]	54	–	–	–	70	55
COc1cccc(-c2ccc(C3[C@@H]4CN(C(=O)C5CCC5)C[C@H]3N4)cc2)c1 (some centres not stated)	–	·	–	–	·	–
CCOC(=O)[C@H](CCc1ccccc1)N[C@@H](C)C(=O)N1[C@H](C(=O)O)C[C@@H]2CCC[C@@H]21	–	–	12.0	·	–	–
O=C(c1ccccc1)N1CCSc2sccc2C1=O	·	66	–	–	–	67
COc1ccc([Si](C)(C)[C@@H]2[C@@H](CCO)O[C@]3(C(=O)N(Cc4cccc(N5CCOC5=O)c4)c4ccccc43)[C@H]2C)cc1	·	?	–	·	102	–
CC(C)Nc1ccc(Nc2ccnc3cc4ccccc4cc23)cc1	–	–	27	–	97	–
O=C(CCCn1c(=S)[nH]c2cc3c(cc2c1=O)OCO3)N1CCN(c2ccc(Cl)cc2)CC1	·	99	·	·	–	·
CN(C)C(=O)c1cccc(-c2ccc3c(c2)[C@@H]2[C@@H](CCN2C(=O)Nc2ccc(F)cc2)[C@H](CO)N3C)c1	–	·	–	–	–	–
CCNC(=S)N1CCN(c2ccccn2)CC1	·	–	·	–	–	–
CN1c2ccc(-c3ccc(C#N)cc3)cc2[C@@H]2[C@@H](CCN2C(=O)Nc2cccc(F)c2)[C@@H]1CO	–	·	–	–	–	–
CC(C)C(=O)N[C@H]1CCC2C3CC=C4C[C@@H](O)CC[C@]4(C)C3CC[C@@]21C (some centres not stated)	–	–	–	–	–	–
COc1ccccc1S(=O)(=O)Cc1ccc(C(=O)N2CCN(c3ccc(C)cc3)C(C)C2)o1 (configuration not stated)	–	–	–	·	–	–
COc1ccc2c(c1)-c1c(ssc1=S)C(C)(C)N2S(=O)(=O)c1ccc(C)cc1	·	72	–	–	–	–
O=c1cc2oc3cc(O)c(O)cc3c(-c3ccccc3[N+](=O)[O-])c-2cc1O	·	–	–	–	101.9	–
Cc1cc2c(cc1C)CSC(c1ccccc1O)SC2	–	–	·	·	·	·
C[C@@H]1CN([C@H](C)CO)C(=O)c2cc(NS(=O)(=O)c3ccc(Cl)cc3)ccc2O[C@@H]1CN(C)Cc1ccc(-c2ccccc2)cc1	–	–	9.4	–	·	–
CC(C)CC#Cc1ccc2c(c1)O[C@H](CN(C)Cc1ccccn1)[C@@H](C)CN([C@@H](C)CO)S2(=O)=O	–	–	·	–	60.8	–
COc1cc(OC)c2c(-c3cccc(-c4ccc(NC(C)=O)cc4)c3)cc(=O)oc2c1	–	–	–	–	78.5	–
O=S1(=O)c2ccccc2OC(COCc2ccccc2)CN1C1CC1 (configuration not stated)	–	–	–	109	–	–
Cc1ccc(-c2ccc([C@H]3[C@@H](CO)N4C(=O)CN(C(=O)Nc5cccc(F)c5)C[C@H]34)cc2)cc1	–	·	–	–	·	–
c1ccn(-c2ncnc3sc4c(c23)CCCC4)c1	–	·	·	·	·	·
C[C@H]1CCCCO[C@@H](CN(C)S(=O)(=O)c2ccccc2)[C@@H](C)CN([C@@H](C)CO)C(=O)c2cc(NC(=O)Nc3ccc(C(F)(F)F)cc3)ccc2O1	–	–	–	–	76	–
COc1ccc(S(=O)(=O)N2CCCCN3[C@H](C2)[C@H](c2ccc(C#CC(C)C)cc2)[C@@H]3CO)cc1	–	·	–	–	102.4	–
CC=Cc1ccc2n(c1=O)C[C@@H]1[C@@H](CO)[C@H](C(=O)NCCC)[C@H]2N1C(=O)c1ccccc1 (mixture of isomers)	·	·	–	–	–	–
SMILES	PGC1a acetyl inh	Env fusion inh	F508del corr	GSIS activator	PAX8 inh HTS	EWS-Fli inh
COc1ccc(Br)cc1C(=O)Nc1cccc(C)c1	–	·	·	51	·	·
C[C@@H]1CN([C@H](C)CO)S(=O)(=O)c2ccc(-c3ccccc3F)cc2O[C@H]1CN(C)Cc1ccncc1	–	–	–	–	·	59.7
CN[C@H]1CCc2cc(OC)c(OC)c(OC)c2-c2ccc(OC)c(=O)cc21	·	–	–	·	90	57
COc1ccc(CCNc2ncnc3c2oc2ccccc23)cc1OC	–	·	9.3	–	·	–
C/C=C/c1ccc([C@H]2[C@@H](CO)N(C(C)=O)C23CN(C(=O)NC2CCCC2)C3)cc1	·	·	–	–	·	–
Cc1cc(C(=O)COC(=O)c2ccccc2O)c(C)n1CC1CCCO1 (configuration not stated)	–	?	–	–	81.3	84.3
CCCC#Cc1cnc2c(c1)C(=O)N([C@@H](C)CO)C[C@H](C)[C@H](CN(C)C(=O)C1CCOCC1)O2	–	–	–	–	·	–
CCCCCCCC[n+]1cccc2c3ccccc3ccc21	–	84	–	–	82	–
COc1ccc(N2CC(NS(=O)(=O)c3cccs3)CC2=O)cc1OC (configuration not stated)	·	–	–	41	–	–
COc1ccc(CCNC(=O)C(=O)NN=C2CCCCCCC2)cc1OC	–	–	–	59	–	–
O=C(C[C@@H]1C=C[C@H](NC(=O)Nc2ccccc2F)[C@@H](CO)O1)NCc1ccc(-c2ccccc2)cc1	–	–	–	–	–	–
CCCCCCCOC(=O)C1=C(C)Nc2ncnn2C1c1cccs1 (configuration not stated)	–	–	·	·	–	·
CC(=O)Nc1ccc(-c2ccnc3c2CC(C)(C(=O)Nc2cccc(OC(F)(F)F)c2)O3)cc1 (configuration not stated)	–	–	–	69	–	–
COc1ccc(Nc2ncnc3sccc23)cc1OC	–	–	–	–	–	–
COc1ccc2c3c(n(C)c2c1)[C@@H](CO)N(C(=O)Nc1ccc(F)cc1)CC31CN(C(=O)CN2CCOCC2)C1	–	·	–	–	·	–
COc1ccc(NC(=O)N(C)C[C@H]2Oc3ccc(NS(=O)(=O)c4ccc(Cl)cc4)cc3C(=O)N([C@H](C)CO)C[C@H]2C)cc1	·	–	–	–	·	–
COC(=O)C[C@@H]1C=C[C@H](NC(=O)Cc2ccccn2)[C@@H](CO)O1	·	–	–	64	–	–
